Source: PubChem BioAssay
Sampled rows, rich in hits. Any-hit rate of the full collection: about 7%.
ATXN2 expr inh: Primary qHTS for Inhibitors of ATXN expression. hit rate 0.72% among 360,000. Potency, µM (top dose mostly 57 µM), for inactives: at the highest dose activity change, negative = inhibition, actives largely listed as inhibitors. HEK-293 ATXN2-luciferase reporter, luminescence, 24 h; also: potency is read from the fitted curve at half-maximal effect; % is scaled to controls: 0 for no effect and ±100 for the full control effect; nearly all actives have a fitted effect of over 55% in size
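ATXN2-luciferase reporter cells (luciferase flanked by upstream and downstream ATXN2 gene portions) were treated 24 h at 37 °C with compounds at up to 57 uM. SteadyGlo luminescence gave expression; GF-AFC fluorescence gave viability.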
D3 ag: qHTS of D3 Dopamine Receptor Agonist: qHTS; max activation, %; D3R DiscoveRx beta-arrestin cells, luminescence, 90 min; AID 652048, 2013; hit rate 0.58% among 410,000; D(3) dopamine receptor (Homo sapiens), P35462; in the data active = max activation above about 30%; also: 0% is about no effect
Target sequence (P35462 whole entry, looked up): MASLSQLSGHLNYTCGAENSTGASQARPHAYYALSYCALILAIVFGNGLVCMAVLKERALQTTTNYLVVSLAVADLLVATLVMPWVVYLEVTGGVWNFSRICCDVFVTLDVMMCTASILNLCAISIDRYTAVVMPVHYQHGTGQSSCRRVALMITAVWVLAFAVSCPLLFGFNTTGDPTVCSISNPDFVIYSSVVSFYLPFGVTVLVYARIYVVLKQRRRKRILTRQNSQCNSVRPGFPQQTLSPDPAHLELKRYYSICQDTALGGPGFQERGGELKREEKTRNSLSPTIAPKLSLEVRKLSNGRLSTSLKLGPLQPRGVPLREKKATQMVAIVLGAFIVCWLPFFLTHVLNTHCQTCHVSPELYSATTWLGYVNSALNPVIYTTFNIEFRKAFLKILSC
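Cells at 1500/well, incubated overnight, then treated with pinned compounds (dopamine as control) for 90 min at 37 degrees C. DiscoveRx reagent added for 30 - 60 minutes at room temperature; luminescence read.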
Integrin act MD: qHTS for Activators of Integrin-Mediated Alleviation for Muscular Dystrophy; alpha7betagal myoblasts, beta-gal FDG fluorescence, 48 h; Potency, µM (titrated, usually from 38.3 µM), inactives show at the top dose activation, most hits filed as activators; hit rate 0.064% among 350,000; AID 624291, 2012;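 also: potency is read from the fitted curve at half-maximal effect; 100% = response of the positive control SU9516; nearly all actives have a fitted effect of over 60% in size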
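Alpha7betagal+/- myoblasts (passage 13) were plated 16-24 hr, then exposed to compounds (1:260 dilution of DMSO stock) for 48 hours at 37C. After MPER lysis, β-galactosidase reporter activity was read as FDG fluorescence (ex 480/em 540) after 30 minutes.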
IL-1B inflam inh: qHTS for Inhibitors of Inflammasome Signaling: IL-1-beta AlphaLISA Primary Screen; THP-1 LPS/ATP IL-1B secretion, AlphaLISA, 16 h; hits give low values; activity change, % at 57.5 µM; hit rate 4.7% among 360,000; in the data active = activity change below about -50%; inconclusive = mostly about -30% to -49%; also: % is scaled to controls: 0 for no effect and ±100 for the full control effect
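THP-1 cells pretreated 1 hr with compounds (up to 57.5 uM final), then stimulated with LPS (250 ng/mL final) plus ATP (1.25 mM final); secreted IL-1B measured by AlphaLISA after 16 hr, decreased signal indicating inhibition.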
D3 antag: qHTS of D3 Dopamine Receptor Antagonist: qHTS; D3R cells, DiscoveRx beta-arrestin luminescence, antagonist mode; hits give low values; max response, negative = inhibition, %; hit rate 2.5% among 360,000; AID 652054, 2013; in the data active = max response below about -50%; inconclusive = no clear call, values can overlap the other calls; also: % is scaled to controls: 0 for no effect and ±100 for the full control effect
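Cells plated overnight at 1500 cells/well, then exposed to library compounds with dopamine controls for 90 minutes at 37 degrees C. DiscoveRx reagent added for 30–60 minutes at room temperature; luminescence read, quantitative HTS format.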
S2 tox: Viability Counterscreen for Primary qHTS for Inhibitors of ATXN expression | AID 651635, 2014 | Potency, µM (doses to about 56.7 µM), usual class: cytotoxic | hit rate 0.49% among 400,000 | S2 cells (HEK-293 line with an ATXN2-luciferase reporter) viability, CellTiter-Fluor protease fluorescence, 24 h; also: potency is read from the fitted curve at half-maximal effect; nearly all actives have a fitted effect of over 40% in size
Numbers without * were called inactive; i = inactive; u = inconclusive; x = no result shown; ! = not confirmed by another sample; [ ] = remark or other dose. Unless noted, calls follow the shape of the dose curve; as a rule, active = well fitted curve in the direction sought with a large enough effect; inconclusive = small, poorly fitted or top-dose-only effect, or another doubt; inactive = no such curve, though single readings can be large; an effect the other way counts as inactive or inconclusive.

SMILES	ATXN2 expr inh	D3 ag	Integrin act MD	IL-1B inflam inh	D3 antag	S2 tox
O=C(NCCN1CCOCC1)c1cc2cc([N+](=O)[O-])ccc2s1	-5%[11.3 µM]	-3	-12%	-3	-7	i
COc1ccc(-c2csc(C(C)(NC(C)=O)c3ccc(OC)cc3)n2)cc1 (stereo not given)	1%	-10	x	3	-51*	i
Fc1cc(F)c(F)c(SCn2cc(Br)cn2)c1F	1%	-2	-7%	-14	-8	i
CCNC(=O)c1cc(Br)ccc1Cl	-5%	-6	18%	-8	-16	i
Cc1cccc(CS(=O)(=O)Cc2ccc(C(=O)NCc3ccccc3)o2)c1	x	-3	10%	-1	8	i
COC(=O)C(Cc1c[nH]c2ccccc12)NC(=O)CNC(C)=O (stereo not given)	1%	1	12%	-2	-53*	i
Cc1noc(C)c1S(=O)(=O)N1CCCC(C(=O)N2CCc3ccccc3C2)C1 (stereo not given)	-14%	2	-21%	39	-15	u
Cc1nc2scc(-c3ccccc3)c2c(=O)n1N=C1C=CC(=O)C=C1	8%[11.3 µM]	-18	-18%	-71*	-83*	x
O=C(CN1C2=NCCN2c2ccccc21)c1ccc2c(c1)OCO2	-34%	-10	-20%	-81*	-15	16µM*
COc1ccc(CNC(=O)CN(Cc2ccc(OC)cc2)C(=O)CCC(=O)Nc2ccccn2)cc1	2%	-2	-17%	17	0	i
CN(CCOc1ccc(Cl)cc1)C(=O)C1CCN(C(=O)c2ccc(Cl)cc2)CC1	-10%	6	-7%	-61*	-3	i
COc1ccc([N+](=O)[O-])cc1NC(=S)NC(NC(=O)C(c1ccccc1)c1ccccc1)C(Cl)(Cl)Cl (stereo not given)	22µM*	-18	-47%	-10	-80*	u
Cc1ccc(NC(=O)c2cc3ccccc3oc2=N)cc1	x	-9	17%	12	15	i
CN1CCN(S(=O)(=O)c2ccc(N(C)Cc3cccc(F)c3)nc2)CC1	x	-1	-10%	-6	14	i
COC(=O)c1ccccc1S(=O)(=O)N1CCC(NC(=O)c2ccccc2)CC1	-3%	-1	u	0	-2	i
CCCCC(=O)NC(c1cccc([N+](=O)[O-])c1)c1ccc2cccnc2c1O (stereo not given)	x	3	-54%	91	55	u
Cc1cccc(CS(=O)(=O)c2ncc(Cl)c(C(=O)Nc3nnc(C(C)C)s3)n2)c1	-35%	-20	-5%	-102*	-62*	28µM*
COc1ccc2nc(N(CCN(C)C)C(=O)c3ccc4c(c3)OCCO4)sc2c1	9%	0	-11%	-10	-16	i
COc1ccc(-c2nc(C(=O)NCC3CCCO3)cc3c2[nH]c2ccccc23)cc1 (stereo not given)	u	34*	-16%	u	69	u
CCOC(=O)c1c(NC(=O)/C=C/C(=O)O)sc(C)c1-c1ccc(F)cc1	u	1	0%	-101*	3	i
O=c1[nH]c2cc([N+](=O)[O-])cc(Cl)c2c2ccccc12	x	1	4%	1	4	i
Cc1nn(C)c(C)c1N1C(=O)c2cccc3c(N)ccc(c23)C1=O	-5%	2	-55%	3	17	x
S=C(Nc1cc(Cl)cc(Cl)c1)NC1CCN(Cc2ccccc2)CC1	u	-14	-40%	-66*	-94*	u
CC(C)Oc1ccc(Br)cc1/C=N\NC(N)=S	-23%	-6	4%	-27	-2	i
COc1ccc(/C(C)=N\Nc2nc(-c3ccc(Cl)cc3)cc(C(F)(F)F)n2)cc1OC	u	45*	12%	15	34	i
SMILES	ATXN2 expr inh	D3 ag	Integrin act MD	IL-1B inflam inh	D3 antag	S2 tox
CC(=O)Nc1ccc(N=Cc2c(O)c(C(=O)Nc3ccccc3)cc3ccccc23)cc1	x	2	-11%	57	11	i
O=C(Nc1ccc(S(=O)(=O)N2CCCC2)cc1)c1ccc([N+](=O)[O-])o1	u	-14	-55%	-57*	u	x
COC(=O)[C@@H]1C[C@@]2(O)[C@@H](O)[C@@H](O)[C@@H](O)C[C@H]2N1Cc1ccc(-c2ccccc2)cc1	-3%	-10	28%	x	-1	i
CC(=O)Nc1ccc(S(=O)(=O)N2CCCCC2c2cccnc2)cc1 (stereo not given)	6%	1	8%[7.66 µM]	24	-6	i
Cc1ccc(S(=O)(=O)N2CCCC2C(=O)Nc2nc3c(s2)CCCC3)cc1 (stereo not given)	-16%	-2	-2%	-4	5	i
CCN(CC)C(=O)Cn1cc(SCC(=O)NCc2ccco2)c2ccccc21	-30%	-11	-10%	-9	-16	i
CN(C)CC/C=C1\c2ccccc2COc2ccccc21	0%	-89	x	-19	-77*	i
CCc1ccccc1NC(=S)N(Cc1cccs1)C1CCCC1	-14%	1	13%	8	3	i
NC(N)=N/N=C/c1ccc(OCc2ccccc2)c(OCc2ccccc2)c1	22µM*	4	-74%	-96*	10	22µM*
O=S(=O)(O)c1nnc2sc3ccccc3n12	7%	-5	6%	48	19	i
Fc1ccc(F)c(CN2CCN(c3ncccn3)CC2)c1	5%	31*	12%	-10	12	i
Cn1cccc1CC(=O)N/N=C/c1cccc([N+](=O)[O-])c1	-8%	-4	-31%	14	6	i
O=C(c1ccccc1)c1nn(-c2ccccc2)c(=O)cc1-c1ccccc1	4%	-1	x	-10	-19	i
CCCCOc1ccc(CN2C(=O)C(=O)c3cc(C)ccc32)cc1OC	4%	-22	x	x	x	i
COC(=O)c1sc(NC(=O)COc2ccc(C)cc2)nc1C	3%	-4	17%	-63*	21	i
Cc1cccc2cc(CN(Cc3nnnn3C3CCCCC3)C3CCCC3)c3nnnn3c12	-14%	-9	17%	u	-65*	i
Cn1c(CCN2CCCCC2)nc2cc(NS(=O)(=O)c3ccc(Cl)cc3)ccc21	12%	-5	-46%	-10	-72*	i
COc1cccc(CN(C)Cc2c(O)ccc3ccccc23)c1	8%	-14	12%	u	-21	i
CCc1ccc2oc(-c3ccc(OC)cc3)cc(=Nc3c(C)n(C)n(-c4ccccc4)c3=O)c2c1	u	-8	-62%	-65*	8	u
COc1c(OC(C)=O)ccc(/C=C/c2ccc3cccc(OC)c3n2)c1[N+](=O)[O-]	8%	-7	3%	-85*	-21	i
O=C(/C=C/c1ccccc1)Nc1nnc(-c2ccco2)o1	-5%	0	14%	-18	-21	i
Nc1c(N=Nc2ccc(-c3ccc(N=Nc4cc(S(=O)(=O)O)c5ccccc5c4N)cc3)cc2)cc(S(=O)(=O)O)c2ccccc12	x	-18	x	x	x	x
